In PubChem BioAssay:
The source made the active and inactive calls.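 The calls were made as follows, unless noted: active = visually confirmed hit in the image check and inhibition above 20%; inconclusive = visually confirmed hit but inhibition not above 20%; inactive = no visual hit in the image check.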

What was measured:
[1] = inhibitors of TNFa-induced NFkB p65 translocation, primary screen, imaging, HUVEC, MLSMR starter and 10KST1 sets (AID 438;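 active = inhibition above 20% together with a positive visual image hit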;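 also: compound added about 3h40 before a 20 min TNFalpha stimulation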;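 as to inhibition: signal is the nuclear over cytoplasmic p65 intensity ratio per well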); details: HUVEC TNFa-induced p65 nuclear translocation; cell count: measured here: nuclei count (cytotoxicity indicator), at 2.08 µM; inhibition: at 2 µM, stronger effect = higher value, 0% TNFa-plus-vehicle, 100% no-TNFa wells
[2] = reduction of polyQ htt aggregates in cells – imaging, exon1htt(103Q)mCFP cells, high-content imaging, primary screen (AID 483;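 active = visual image review flags a hit and inhibition of aggregation exceeds 20%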;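 also: compound exposure lasted 3 days before fixation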;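 as to nuclei count: percent of the per-plate median nuclei count of sample wells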); details: exon1htt(103Q)mCFP cell line, aggregate imaging, at 2 µM; inhibition of aggregation: stronger effect = higher value; nuclei count: measured here: cell count, toxicity
[3] = endothelial E-selectin expression blockers – imaging, HUVEC, immunofluorescence, MLSMR starter and 10KST1 sets, primary screen (AID 487); details: HUVEC TNFalpha-induced E-selectin immunofluorescence imaging, at 2 µM; inhibition: stronger effect = higher value; nuclei count: measured here: cell number, toxicity;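 as to inhibition: signal is fraction of cell area covered by stained E-selectin grains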;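 as to nuclei count: 100% = median nuclei count of all wells on the same plate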
[4] = target: Voltage-gated potassium channel subunit beta-2 (Rattus norvegicus) (UniProt P62483); experiment: inhibitors of rat Kvbeta2 reductase activity – biochemical, NADPH fluorescence, primary screen (AID 622;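 active = fluorescence slope higher than the sample average by over 3 SD, cut at about -0.22 in these data, passing the limit was not always enough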;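 also: slope of raw intensity against log time taken from 70 to 1610 s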); details: recombinant KvBeta, 4-cyanobenzaldehyde reduction, at 10 µM, stronger effect = higher value
[5] = target: Voltage-gated potassium channel subunit beta-2 (Rattus norvegicus) (UniProt P62483); experiment: enhancers of rat Kvbeta2 NADPH turnover – biochemical, NADPH fluorescence, primary screen (AID 623;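 active = NADPH fluorescence slope more negative than the mean of all samples by about 3 SD, 99.7% confidence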;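 also: fluorescence intensity change per second fitted from 20 to 320 s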); details: Recombinant KvBeta, NADPH fluorescence decrease slope, 10 min; at 10 µM; stronger effect = lower value
[6] = target: Alpha-2C adrenergic receptor (Homo sapiens) (UniProt P18825); experiment: compounds altering alpha2C-coupled GIRK flux – cell-based, HEK293 alpha2C/GIRK1/2, thallium flux, primary screen (AID 624;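 active = fluorescence slope after compound addition differing from the mean of all screened samples at 99.7% confidence, in either direction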;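 also: slope of fluorescence ratio to pre-addition baseline per second over 15 to 24 s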); details: thallium flux BTC fluorescence, at 10 µM, actives lie on both sides
[7] = blockers of RIG-like receptor reporter activation – cell-based, Sendai virus stimulus, luciferase, 10K MLSCN set, TLR/RLR signaling modifier project, primary screen (AID 602276;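 active = inhibition at or above 50% at 10 µM; inactive = inhibition below 50%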;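 also: firefly luciferase from ISG56 promoter only with Renilla not read in this screen; 0% = Sendai virus plus DMSO and 100% = medium plus DMSO without virus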); details: HEK293 RL24 IRF3 luciferase reporter, at 10 µM, stronger effect = higher value
[8] = TLR3 IRF3 reporter activation blockers – cell-based, poly I:C stimulus, luciferase, 10K MLSCN set, primary screen (AID 602277;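 active = inhibition of the reporter signal at or above 50%; inactive = inhibition below 50%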); details: HEK293-TLR3 RL24 IRF3 luciferase reporter, at 10 µM, stronger effect = higher value

Sequence of Voltage-gated potassium channel subunit beta-2 (Rattus norvegicus) (P62483 whole entry, looked up): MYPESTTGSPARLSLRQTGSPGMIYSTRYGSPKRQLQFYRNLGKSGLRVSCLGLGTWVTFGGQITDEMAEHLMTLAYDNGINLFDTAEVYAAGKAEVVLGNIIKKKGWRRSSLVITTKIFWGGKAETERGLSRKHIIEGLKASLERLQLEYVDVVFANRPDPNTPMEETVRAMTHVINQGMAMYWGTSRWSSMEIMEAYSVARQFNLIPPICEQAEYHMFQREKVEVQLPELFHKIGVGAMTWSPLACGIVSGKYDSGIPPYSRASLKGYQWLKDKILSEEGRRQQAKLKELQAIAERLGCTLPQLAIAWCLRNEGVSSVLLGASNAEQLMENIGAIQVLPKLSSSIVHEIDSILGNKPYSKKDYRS
Sequence of Alpha-2C adrenergic receptor (Homo sapiens) (P18825 whole entry, looked up): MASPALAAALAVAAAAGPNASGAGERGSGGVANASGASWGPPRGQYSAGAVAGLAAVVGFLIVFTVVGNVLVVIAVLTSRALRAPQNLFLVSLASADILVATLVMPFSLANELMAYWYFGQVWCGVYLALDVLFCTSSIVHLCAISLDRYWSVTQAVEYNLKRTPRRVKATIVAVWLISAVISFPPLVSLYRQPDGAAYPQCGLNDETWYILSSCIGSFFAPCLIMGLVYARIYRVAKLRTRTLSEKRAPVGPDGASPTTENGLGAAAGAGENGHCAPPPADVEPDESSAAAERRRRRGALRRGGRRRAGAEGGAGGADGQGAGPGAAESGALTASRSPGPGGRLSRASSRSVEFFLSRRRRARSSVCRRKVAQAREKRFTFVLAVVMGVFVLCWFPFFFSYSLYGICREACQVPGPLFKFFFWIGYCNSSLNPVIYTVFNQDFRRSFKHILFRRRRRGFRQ

| SMILES | cell count [1] | inhibition [1] | inhibition of aggregation [2] | nuclei count [2] | inhibition [3] | nuclei count [3] | fluorescence slope [4] | NADPH fluorescence slope [5] | slope [6] | inhibition [7] | inhibition [8] |
| --- | --- | --- | --- | --- | --- | --- | --- | --- | --- | --- | --- |
| CN(C(=O)COc1cc(=O)n(C)c2ccccc12)c1ccc(Br)cc1 | 389 | 71.5% (active) | 2.9% (inactive) | 104% | -178% (inactive) | 142% | -0.513 (inactive) | -1.3e-05 (inactive) | 0.00662 (inactive) | 6.78% (inactive) | 45.9% (inactive) |
| O=C(NCc1ccc2c(c1)OCO2)c1ccccn1 | 345 | -2% (inactive) | 18.9% (inactive) | 100% | 5.4% (inactive) | 122% | -0.375 (inactive) | 4.1e-05 (inactive) | 0.00534 (inactive) | -23.2% (inactive) | -28.1% (inactive) |
| Cc1ccc(S(=O)(=O)Cc2ccc(C(=O)N3CCN(Cc4ccccc4)CC3)o2)cc1 | 760 | -9.8% (inactive) | -10.9% (inactive) | 101% | -76.2% (inactive) | 118% | -0.569 (inactive) | -1.3e-05 (inactive) | 0.00635 (inactive) | 10.7% (inactive) | 37.2% (inactive) |
| CCCCCc1c(C)nc(N2CCc3ccccc32)[nH]c1=O | 398 | -2.2% (inactive) | -1.3% (inactive) | 112% | -5.8% (inactive) | 89.4% | -0.609 (inactive) | 1.7e-05 (inactive) | 0.00814 (inactive) | 13.9% (inactive) | -33.8% (inactive) |
| Nc1nc2ccccc2n1C(=O)CCc1ccccc1 | 663 | -1.2% (inactive) | -11.5% (inactive) | 69% | -36.3% (inactive) | 125% | -0.396 (inactive) | -3.8e-05 (inactive) | 0.0047 (inactive) | -24.1% (inactive) | -73.1% (inactive) |
| Cc1cc(C(=O)Nc2cccnc2)no1 | 543 | -10.1% (inactive) | -9.5% (inactive) | 116% | -133% (inactive) | 112% | -0.35 (inactive) | -5.2e-05 (inactive) | 0.0058 (inactive) | -17% (inactive) | -20.9% (inactive) |
| CN(C#N)c1nc(N2CCOCC2)nc(N2CCOCC2)n1 | 424 | -3.8% (inactive) | -5.5% (inactive) | 104% | -192% (inactive) | 105% | -0.612 (inactive) | 6.7e-06 (inactive) | 0.00573 (inactive) | 16.7% (inactive) | 20% (inactive) |
| O=C(O)C1C2C=CC3(CN(C4CCCC4)C(=O)C13)O2 (centres undefined) | 521 | -3.4% (inactive) | 24.1% (inactive) | 69.2% | -23.3% (inactive) | 97.3% | -0.546 (inactive) | -1.2e-05 (inactive) | 0.00708 (inactive) | 12.5% (inactive) | 38% (inactive) |
| CCS(=O)(=O)N1CCCC(C(=O)NCc2cccc(OC)c2)C1 (centres undefined) | 722 | -5.5% (inactive) | -59.8% (inactive) | 105% | -66.4% (inactive) | 116% | -0.617 (inactive) | -1.9e-05 (inactive) | 0.00403 (inactive) | -3.96% (inactive) | 3.19% (inactive) |
| Cc1ccc(-c2nn(C)c(=O)c3ccccc23)cc1S(=O)(=O)NCCN1CCOCC1 | 325 | 5% (inactive) | 13.3% (inactive) | 100% | -24.7% (inactive) | 113% | -0.468 (inactive) | 4.7e-05 (inactive) | 0.00544 (inactive) | -17.1% (inactive) | 3.02% (inactive) |
| O=C(CCNS(=O)(=O)c1cccc2nsnc12)NCc1cccs1 | 623 | -21% (inactive) | -17.4% (inactive) | 101% | -34.5% (inactive) | 118% | -0.508 (inactive) | -0.000109 (inactive) | 0.00523 (inactive) | 17.1% (inactive) | 19% (inactive) |
| O=C(CN1C(=O)CCS(=O)(=O)c2ccccc21)Nc1cccc(F)c1 | 383 | -6.8% (inactive) | -2.1% (inactive) | 113% | -27.1% (inactive) | 135% | -0.335 (inactive) | -4.5e-05 (inactive) | 0.00547 (inactive) | 1.07% (inactive) | 10.8% (inactive) |
| c1ccc2c(Cn3ccnc3)c[nH]c2c1 | 410 | 6.5% (inactive) | -17.6% (inactive) | 90% | -12.3% (inactive) | 96.2% | -0.414 (inactive) | -0.000163 (inactive) | 0.00685 (inactive) | 6.54% (inactive) | 38.9% (inactive) |
| CC(C)Cn1c(CN2CCN(c3ccccc3F)CC2)nc2c1c(=O)[nH]c(=O)n2C | 664 | -7.7% (inactive) | -8.3% (inactive) | 101% | -7.3% (inactive) | 103% | -0.521 (inactive) | -3.3e-05 (inactive) | 0.00688 (inactive) | 10.6% (inactive) | 19.7% (inactive) |
